Compounds without any hit were thinned out: in the full panel of roughly 83,000, 20% have a hit.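 Cell lines were cultured in 96-well plates, exposed to a single compound concentration, and assessed for percent growth 48 hours later.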 Unmarked numbers belong to inactive results. Calls of active or inactive are those of the source. Rule for the calls: active = growth percent below 10; inactive = the rest.

What all share (experiment): NCI-60 one-dose screen, 48 h (100 = growth as untreated, 0 = no growth, -100 = all killed)
Holding throughout (settings): 10 µM unless noted

The test system of assay [1] is DU-145 prostate.
In assay [2] the test system is K-562 leukemia.
The test system of assay [3] is MALME-3M melanoma.
The test system of assay [4] is MDA-MB-231 breast.
The test system of assay [5] is RXF 393 renal.
Assay [6] relates to SF-268 CNS.
In assay [7] the test system is SF-295 CNS.
For assay [8], the system named is SF-539 CNS.
Assay [9] deals with UACC-257 melanoma.
Assay [10] has as its system HCT-15 colon.
Assay [11] concerns HT29 colon.
In assay [12] the test system is SNB-75 CNS.
The subject of assay [13] is SNB-19 CNS.
The test system of assay [14] is U251 CNS.
In assay [15] the test system is PC-3 prostate.
For assay [16], the system named is SK-MEL-5 melanoma.
Assay [17] concerns UACC-62 melanoma.
For assay [18], the system named is LOX IMVI melanoma.
Assay [19] deals with SK-MEL-28 melanoma.
The test system of assay [20] is M14 melanoma.

`O=S(=O)(NCc1ccccc1)c1ncnc2nc[nH]c12`: the growth in [1] was 111%; in [2], 97.1%; in [3], 117%; in assay [4], 107%; in assay [5], 114%; in [6] it was 110%. In addition, the growth was 104% in [7]; 98.1% in [8]; 92.7% in assay [9]; 108% in [10]; 106% in assay [11]; 91.4% in [12]. Besides, the growth in [13] was 108%; in assay [14], 86%; in [15], 105%; in assay [16], 99.7%; in assay [17] it was 96.4%; in assay [18] it was 99.1%. In addition, the growth in [19] was 107%.

Consider `O=C1Nc2ccccc2/C1=C/C(=O)c1ccc(N2CCCCC2)cc1`, for which the growth in assay [1] is 66.8%; in assay [2], 68.2%; in [3], 69.8%; in [4], 82.1%; in [5], 77%; in [6] it was 71.7%. The growth is 103% in [7]; 79.3% in [8]; 97.7% in [9]; 107% in assay [20]; 32.8% in assay [11]; 91.4% in assay [12]. The growth in assay [13] was 86.5%; in assay [14] it was 52.7%; in assay [15], 52.7%; in assay [16], 93.2%; in assay [17], 68.6%; in assay [18] it was 43.3%. The growth in assay [19] was 105%.

In the case of `N#C/C(C(=O)c1ccccc1)=C1/C(=O)Nc2ccccc21`, the growth in assay [1] was 105%; in assay [2] it was 88.6%; in assay [3], 108%; in assay [4] it was 93.2%; in [5], 113%; in assay [6], 95.7%. Besides, the growth in [7] is 98.5%; in assay [8], 97.3%; in assay [9] it was 95.4%; in [20], 35.6%; in assay [11], 102%; in assay [12] it was 66.9%. Further, the growth was 98.8% in assay [13]; 103% in assay [14]; 97.6% in assay [15]; 95.6% in assay [16]; 94.6% in assay [17]; 113% in assay [19].

In the case of `CCOC(=O)c1cnc2ccc(Br)cc2c1Nc1cccc(S(N)(=O)=O)c1`, the growth in assay [1] is 103%; in [2], 90.7%; in assay [3] it was 101%; in assay [4], 89.9%; in [5] it was 90.8%; in [6] it was 88.1%. Moreover, the growth in assay [7] is 95.5%; in [8], 99%; in assay [9] it was 105%; in [20] it was 110%; in assay [11], 107%; in [12] it was 80.6%. In addition, the growth is 88% in assay [13]; 91.9% in assay [14]; 94.5% in [15]; 89.1% in assay [16]; 103% in [17]; 109% in assay [19].

Regarding `CCN(CC)CCCC(C)Nc1c2ccc(C)cc2nc2ccc(OC)cc12` (centres undefined), the growth in assay [1] was 4.05% (active); in assay [2] it was 4.22% (active); in assay [3], 53.3%; in [4] it was 41.9%; in assay [5] it was 23.7%; in assay [6] it was 39.4%. Moreover, the growth in assay [7] is 8.67% (active); in assay [8], 10.2%; in [9] it was -76% (active); in [20], -10.2% (active); in assay [11] it was -26.1% (active); in assay [12], 41%. In addition, the growth in assay [13] is 43.7%; in [14], 31.2%; in assay [15] it was 30.9%; in assay [16], 82.1%; in assay [17] it was 74.4%; in assay [19] it was 62.1%.

On to `O=C(CSc1nccc(Nc2ccc(S(=O)(=O)Nc3ccccn3)cc2)n1)c1ccc(Cl)cc1`, for which the growth is 103% in assay [1]; 86.6% in assay [2]; 112% in [3]; 85.8% in assay [4]; 106% in assay [5]; 95.1% in assay [6]. Also, the growth was 98.2% in assay [7]; 95.3% in assay [8]; 91.3% in assay [9]; 107% in assay [20]; 107% in assay [11]; 101% in assay [12]. Also, the growth in [13] was 97.1%; in [14], 93.9%; in assay [15] it was 84.3%; in assay [16] it was 70.8%; in assay [17], 82.4%; in [18], 87.6%. In assay [19], the growth is 118%.

As to `O=C(O)CC1CCCCC1c1ccccc1` (centres undefined), the growth in assay [1] is 117%; in [2], 109%; in [3], 112%; in assay [4], 116%; in [5] it was 106%; in [6] it was 109%. Moreover, the growth in [7] is 100%; in [8], 91.9%; in [9] it was 112%; in [20], 97.2%; in assay [11], 101%; in assay [12] it was 106%. Further, the growth in assay [13] is 106%; in assay [14] it was 105%; in assay [15] it was 90%; in assay [16], 105%; in assay [17], 102%; in assay [18] it was 103%. Besides, in assay [19], the growth is 119%.

With `CCC(C)[C@H](NC(=O)NC(=O)NC(=O)CI)C(=O)OC` (some centres undefined), the growth was 108% in assay [1]; 6.27% (active) in assay [2]; -44.9% (active) in assay [3]; 46.8% in assay [4]; 85.3% in assay [5]; 94.3% in [6]. Further, the growth in assay [7] is 89.4%; in assay [8], 91.5%; in assay [9] it was 85%; in assay [20], 71.2%; in assay [11], 42.3%; in [12] it was 92.1%. The growth in assay [13] was 93.8%; in [14], 93.2%; in assay [15] it was 93.3%; in assay [16] it was 91.5%; in assay [17], 88.9%; in assay [18], -79.2% (active). The growth in assay [19] is 87.7%.

These data come from PubChem BioAssay (NCI).
